# Screening results from PubChem BioAssay.
# 3CLpro inhibitor = SARS-CoV 3CLpro protease inhibition; AID 1706; inhibition, % at 6 µM; 0.14% of 290,000 active; recombinant SARS-CoV 3CLpro, quenched FRET peptide cleavage; P0C6X7; in the data active = inhibition above about 12%
# MazF activator = activators of E. coli MazEF toxin-antitoxin RNase; P0AE70; FAM/BHQ RNA-DNA oligo cleavage fluorescence, 5 h; activation, % at 20 µM; 0.32% of 350,000 active; AID 504720; in the data active = activation above about 50%
# Target sequence (P0AE70 whole entry, looked up): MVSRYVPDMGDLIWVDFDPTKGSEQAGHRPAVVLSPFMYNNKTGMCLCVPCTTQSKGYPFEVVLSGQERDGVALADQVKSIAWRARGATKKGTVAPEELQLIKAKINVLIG
# Yp Topo-I inh = blocks Yersinia pestis topoisomerase I activity. Y. pestis Topo-I cleavage product accumulation, plate reader. 0.064% of 360,000 active. activity, % at 10 µM; in the data active = activity above about 50%, passing the limit was not always enough
# PriA SSB inh = blocks PriA binding to SSB C-terminal tail. AlphaScreen SSBct-PriA binding, biotinylated peptide. inhibition, % at 33 µM. 0.6% of 430,000 active. AID 1272365; in the data active = inhibition mostly above about 37%, no sharp cut-off; inactive = mostly below about 20%;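 also: plate controls were negative control peptide for no effect and reference peptide for full effect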
# Numbers without * were called inactive; / = no result given. Most compounds without a hit are left out; they make up all but 0.9% or so of the library.
SMILES,3CLpro inhibitor,MazF activator,Yp Topo-I inh,PriA SSB inh
CCCn1nc([N+](=O)[O-])c(C(C#N)c2nc3ccccc3o2)c(Cl)c1=O (configuration not stated),6.1,-2.3,-11.4,22.2
O=[N+]([O-])c1ccc(/C=C/c2ccc3cccc(O)c3n2)cc1,3.1,92.4*,-2.2,5.4
O=C1CCc2cc(S(=O)(=O)NCC3CCN(S(=O)(=O)C4CC4)CC3)cc3c2N1CC3,/,/,/,39.0*
CC(C)(C)OC(=O)N1CCN(CC/C(N)=N\O)CC1,/,/,/,9.0
CN1CCN(c2cc(N3CCN(C(=O)c4ccco4)CC3)c3c4c(onc24)-c2ccccc2C3=O)CC1,-4.8,2.4,-3.1,76.7*
COc1ccc(Nc2ccc(S(=O)(=O)N3CCCCC3)cc2[N+](=O)[O-])cc1OC,1.2,5.6,31.2,69.8*
COc1cccc(C(=O)N(CCN(C)C)c2nc3c(F)cc(F)cc3s2)c1,/,/,/,4.0
Cc1cc2cc(CNC(=S)Nc3ccc(OC(F)(F)F)cc3)ccc2[nH]1,3.8,4.3,3.1,57.8*
COc1cccc(CNC(=O)CCn2cnc3c(cnn3-c3ccc(F)cc3)c2=O)c1,/,/,/,-15.0
COc1cccc(-c2sc3ccccc3c2-c2ccc(OCCN(C)C)cc2)c1,/,5.8,-16.3,40.3*
CCN(CC)C(=O)Oc1ccc2c(c1)O/C(=C\c1ccco1)C2=O,-2.3,-0.4,19.9,6.8
N=c1c(C(=O)NCc2ccc3c(c2)OCO3)cc2c(=O)n3ccccc3nc2n1Cc1cccnc1,-7.2,13.7,-4.7,-3.0
Cc1ccc(CNC(=O)c2ccc(N3CCc4ccccc43)c([N+](=O)[O-])c2)cc1,0.8,9.1,-5.0,66.2*
O=C(NCC1CCCO1)c1nn2c(C(F)(F)F)cc(-c3ccco3)nc2c1Cl (configuration not stated),-3.4,7.9,11.1,-4.8
COc1ccc2nc(-c3ccccn3)[nH]c2c1,-0.6,5.3,0.6,-6.1
CCN1CCCc2cc(CCNC(=O)c3ccc(OC)c(OC)c3)ccc21,/,/,/,64.0*
O=C(NCCN1CCOCC1)C(=O)NCC(c1cccs1)N1CCc2ccccc2C1 (configuration not stated),/,/,/,-15.0
O=C(O)Cc1cc(=O)[nH]c(SCc2ccccc2F)n1,/,/,/,25.0
COc1cc(-c2noc(CN3C(=O)C(C)Oc4ccccc43)n2)cc(OC)c1OC (configuration not stated),/,/,/,-26.0
CCN1C(=Cc2ccc3ccc(C)cc3[n+]2CC)Sc2ccccc21,/,/,/,11.5
COC(CNC(=O)c1ccc(N2CCc3ccccc32)c([N+](=O)[O-])c1)OC,7.3,6.7,4.6,47.8*
COc1cccc(Oc2cc(NN3CCCCC3)c([N+](=O)[O-])cc2[N+](=O)[O-])c1OC,3.0,1.1,-6.5,47.9*
CC(C)(O)CC[C@@H](O)C(C)(O)[C@H]1CC[C@@]2(O)C3=CC(=O)[C@@H]4C[C@@H](O)[C@@H](O)C[C@]4(C)C3CC[C@]12C (some centres not stated),/,/,/,-9.9
Cc1ccc(/C=C/C(=O)N2CCC(Cc3ccccc3)CC2)cc1,1.2,-0.8,50.9*,5.8
Cc1cc2cc(CNC(=O)CC(c3ccccc3)c3ccccc3)ccc2[nH]1,/,/,/,-11.0
SMILES,3CLpro inhibitor,MazF activator,Yp Topo-I inh,PriA SSB inh
Cc1ccc(C)c(S(=O)(=O)N2CCN(C(=O)c3ccc(-n4cncn4)c([N+](=O)[O-])c3)CC2)c1,/,1.0,6.6,5.5
COc1cccc(C(=O)N2CCN(Cc3nc(-c4ccc(F)cc4)cs3)CC2)c1OC,/,/,/,-2.0
O=C(NCCCS(=O)(=O)N1CCN(c2ccccn2)CC1)C1CCCC1,/,/,/,14.0
COc1ccc(-c2noc(-c3ccccc3F)n2)cc1,1.2,-28.1,6.8,104.2*
O=C(CSC1CCCC1)Nc1ccn2nccc2c1,/,/,/,1.0
CC(C)(C)c1ccc(C(=O)NCc2n[nH]c(=S)n2-c2ccc(Cl)c(Cl)c2)cc1,/,/,/,8.0
CC(C)Sc1ccc(CC(=O)Nc2ccccc2Cc2nc(-c3cccnc3)no2)cc1,/,/,/,-13.0
Cc1ccc(Cn2cnc3c(cnn3CCNC(=O)c3c(F)cccc3F)c2=O)cc1,/,/,/,16.0
O=[N+]([O-])c1ccc(N2CCCC2)cc1N1CCN(c2ccccc2)CC1,/,/,/,84.4*
Cc1cc(/C=C2\C(=O)NC(=O)N(Cc3ccccc3)C2=O)c(C)n1C1CC1,2.6,725.3*,27.1,-5.5
CCc1cccc(C)c1NC(=S)NCc1ccc2c(c1)cc(C)n2C,-2.6,8.1,-3.9,52.9*
Cc1ccc(NC(=O)CCC(=O)NNC(=O)COc2ccc([N+](=O)[O-])cc2)cc1C,-0.6,0.1,3.5,-4.9
CSc1ccc(NC(=O)c2cc(C)no2)cc1,/,/,/,-22.0
O=C(O)[C@@H]1CCCC[C@@H]1C(=O)N1CCc2ccccc2C1CN1C(=O)c2ccccc2C1=O (some centres not stated),4.8,-2.8,12.2,54.8*
COc1cc(NC(=O)c2cccnc2)ncn1,/,/,/,-5.0
CSc1ncccc1C(=O)N1CC(n2ccnn2)C1,/,/,/,0.0
CC(=O)c1cccc(NC(=O)CCc2nnc3ccc(NCc4ccc5c(c4)OCO5)nn23)c1,-2.5,-22.1,72.9*,-15.6
Cc1ccc([N+](=O)[O-])cc1S(=O)(=O)Nc1ccc(-c2cn3c(n2)SCC3)cc1,/,/,/,39.0*
Cc1ccc(C(O)=C2C(=O)C(=O)N(CCN3CCOCC3)C2c2cccs2)cc1 (configuration not stated),/,/,/,-3.5
